Measured values reported in the supplement of paper PMC3334620.
In all, about 33,000 sequences were measured (“E-score (-0.5 to 0.5)”: median about -0.0014, highest 2% from about 0.25 on). Many of the other results were omitted from the sample, so the highest values are more common in it than they were.

Each sequence was assayed against T1, Cad1 (UniProt P24813) (assay: PBM E-score (8-mer binding enrichment) (E-score (-0.5 to 0.5)); higher = stronger / more preferred TF binding). Settings: protein concentration: 100 nM; construct: GST-full length.
T1 sequence: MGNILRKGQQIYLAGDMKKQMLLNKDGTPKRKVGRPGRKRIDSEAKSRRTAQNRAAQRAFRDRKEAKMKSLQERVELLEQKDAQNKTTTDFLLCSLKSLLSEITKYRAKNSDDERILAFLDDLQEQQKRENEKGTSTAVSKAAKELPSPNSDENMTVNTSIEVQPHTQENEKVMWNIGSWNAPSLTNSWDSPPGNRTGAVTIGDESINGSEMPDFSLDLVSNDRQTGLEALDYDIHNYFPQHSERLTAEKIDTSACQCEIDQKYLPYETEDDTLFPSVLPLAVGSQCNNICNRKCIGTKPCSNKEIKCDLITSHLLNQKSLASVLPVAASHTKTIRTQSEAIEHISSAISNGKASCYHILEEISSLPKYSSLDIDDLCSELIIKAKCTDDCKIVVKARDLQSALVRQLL
Protocol: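 Universal 'all 10-mer' protein binding microarrays (Agilent AMADID 015681) probed with GST-tagged S. cerevisiae TFs (full-length or DBD) made by in vitro transcription/translation (PURExpress), about 100-200 nM. Bound TF was detected with fluorescent anti-GST. Each ungapped 8-mer (which stands for itself and its reverse complement) is scored by the PBM enrichment score (E-score), a modified Wilcoxon-Mann-Whitney statistic from -0.5 to +0.5, computed with the Universal PBM Analysis Suite. Scale: above 0.35 generally sequence-specific binding.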

Sequence | PBM E-score
AAGTAACG | -0.0002
CAAAGAGA | -0.113
CTTACATA | 0.278
ATACTTCA | -0.0179
AAATTCCA | 0.308
AAATTACG | -0.00187
AGTCCACA | -0.141
GTCATGAA | 0.0483
TGAAAACA | 0.131
CCTAGGCA | -0.0995
ATTAATTG | 0.313
AGCGCGCT | 0.152
AACTGATA | 0.0697
GCTAGTCA | -0.0828
AGTAACAA | 0.082
ACCAGAGG | -0.164
AACGGATT | 0.317
CATTTTTC | 0.124
AAGCACAC | -0.0239
AATATGGA | 0.0714
CTAACCTA | -0.129
TACATATA | 0.252
AGCGCTAA | 0.212
GCAGCTGA | 0.0932
CTTTAATA | 0.218

Sequence | PBM E-score
AAAAGAAG | 0.0683
AGCATGCC | -0.111
TCGATCGA | 0.27
ATTAATCC | 0.161
CTAGACCA | 0.00762
ACTCGTAG | -0.103
ATCGCCCG | -0.0312
CGGGTAGA | 0.0106
GCGATTAA | 0.123
GGTATACA | 0.0215
GCGAGGCC | -0.113
ATTGTCCA | 0.132
TATTAATA | 0.339
CACTTAAC | 0.00927
GACTAATC | 0.362
CAGAAGAC | 0.0287
AATATGTA | 0.206
ACGGATCC | -0.0362
AGCAATCA | 0.216
ACAGCCAA | 0.0312
CATGCATA | 0.156
ACTAGAAT | 0.0557
GGCGGTAA | 0.045
ACAGCTGA | -0.0375
AATATTAG | 0.213

Sequence | PBM E-score
GTTAATCA | 0.318
AATTCCAC | 0.111
CCTGGAAA | -0.0814
GTTATATA | 0.232
ACACAACT | 0.0775
CAGTCCAG | -0.0544
GCATCCCA | -0.303
ACTACTAT | 0.253
AATATGTC | 0.17
GGTGTTAA | 0.0749
CAATCCTA | -0.015
CATAATAA | -0.0382
CGGGACTA | -0.22
ACAGAACC | 0.0474
GGCCTTAC | -0.166
CCTGATCG | -0.0975
ACTTCGCG | 0.216
AGCCGTCG | 0.219
CAGCGCTA | 0.157
AATTTGCG | 0.173
AAAATGGA | 0.267
AATAATTA | 0.336
TATAATCA | 0.31
ACTCGACG | 0.0798
ATATTCAA | 0.144

Sequence | PBM E-score
GTCCGTTA | 0.199
TATCATGA | 0.16
CTTCCGCA | 0.0248
AAATAGTC | -0.0981
ATTTTATG | 0.255
ATTCCGGG | 0.122
CGAGCGTA | 0.0172
AGCGAAGA | -0.118
GCGGTAGA | -0.0737
TCGGGGAA | 0.0236
CACACAGC | 0.107
AACTAATC | 0.179
ATTGAGTC | 0.0114
ACCCAAGT | -0.0625
CGGGGAAA | 0.0522
GAGTTGAC | -0.0116
TAAGAACA | 0.275
AATCCGGA | 0.306
ATATTATC | 0.096
TTATATAA | 0.427
AGGCTGTA | -0.0168
AATAAATT | 0.282
ATTACCAA | 0.292
AAGACCTT | -0.0766
ATGGCCAA | -0.046

Sequence | PBM E-score
GCAGTTAC | 0.128
ATGCTCCG | -0.114
CACTAATA | 0.183
AATATAGG | 0.123
GTTGTACA | 0.286
TTACATAA | 0.438
CGTACCAA | 0.256
TCGTCTAA | -0.0389
ACAAATTG | 0.202
AAAAAATA | 0.0934
GCAACGAA | 0.275
TAATCCCA | -0.0386
AATGCCGT | 0.107
ATAGAATC | -0.129
AGGACGCG | -0.00704
CAACACTA | 0.19
CACGCTCA | 0.261
CGTGCGAA | 0.036
ATTACGTA | 0.392
ACGGCGCT | -0.0736
TATATACA | 0.209
AAAAGCGC | 0.0216
AATAATAA | 0.305
ACAGACAC | 0.122
GGGAAGAC | -0.154

Sequence | PBM E-score
GGGTATAC | 0.0548
ATTATCAC | 0.151
CGCACCGA | -0.0919
AGATTACG | 0.252
ACCCACTA | 0.107
CGGACACA | 0.00739
CGGAGGTA | -0.0635
AAACCCAT | 0.261
CTATTAAA | 0.00283
AATCCGGG | -0.0636
AATCGACC | -0.051
TATGTGGA | 0.146
AATAAAAT | 0.166
GATCAAAA | 0.144
AGGATCTA | -0.266
CTCAGCAC | 0.0326
CAAGCACG | 0.152
ATTATCGC | 0.282
CAGCTGAG | 0.0708
ACCTCTTA | 0.153
AGTTAGTA | 0.0725
CAGCAACA | 0.186
TCGAAACA | 0.251
ATTCAAGA | 0.0376
AGAGTGTC | 0.198

Sequence | PBM E-score
ACGCGCAA | 0.206
CTGCTCAC | -0.0643
ATTAAAAA | 0.221
AAGTTGGC | -0.125
CGCTATTA | 0.253
TCAGAAAA | -0.145
AACCAGAC | -0.0829
ATATATTA | 0.368
ACATAATC | 0.309
ATTGAATA | 0.281
ATATCGCA | -0.0511
CTAGGTGC | -0.221
CGATCCGC | 0.163
CGACAAAA | 0.136
GATTAGTA | 0.31
ATTAACAC | 0.275
CTTGTTAA | -0.0916
GACTGATC | -0.075
ACGCTCCA | 0.0354
GACTATCC | -0.0732
TCTGACAA | 0.25
GCTTATAA | 0.235
AACCGCGT | 0.122
ACCCGCGT | -0.00317
